# Results from PubChem BioAssay (NCI).
# This is part of a sample that, as a whole, favours compounds with a hit. Of some 83,000 tested, about 20% had one in any assay.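 Activity criterion: percent growth below 10, measured after cells in 96-well plates were exposed to a single compound concentration for 48 hours.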 Unmarked numbers belong to inactive results. Active and inactive are the calls of the source.
# System: MDA-MB-468 breast
# Assay: NCI-60 one-dose screen, 48 h (100 = growth as untreated, 0 = no growth, -100 = all killed)
# Details: 10 µM unless noted
row,Compound,growth
1,CCOc1ccc(-n2c(-c3cc(OC)c(OC)c(OC)c3)nnc2-c2ccc(OC)cc2N)cc1,1.83% (active)
2,O=C(NC1CC(F)C1)c1cc2cccnc2n1-c1ccc(Cl)c(Cl)c1 (configuration not stated),101%
3,CC(=O)OCCC/C(=C\c1ccc2ccccc2c1)[N+](=O)[O-],-55.4% (active)
4,CCCCCCCCn1ccc2cc(NC(=O)CN3CCN(c4nc(C)cc(Cl)n4)CC3)ccc21,92.8%
5,C#CCOc1ccc(C(Nc2ccc(OC)cc2)c2nnnn2C2CCCCC2)cc1 (configuration not stated),101%
6,CCCCCCNC(=O)Oc1ccc(/C(=C(\C)c2ccc(Cl)cc2)c2ccc(OCCCN(C)C)cc2)cc1,92%
7,COc1cc(/C=C/c2ccnc3ccccc23)cc(OC)c1OC,-8% (active)
8,Cc1cnc(N)nc1OCCNC(=O)c1cccc(-c2ccc(S(=O)(=O)Nc3ccc4c(c3)N(C(=O)C3CC3)CCC4)cc2)c1,36.8%
9,CC(=O)Nc1ccc(C(=O)Nc2cc(-c3ccccc3)ccc2N)cc1,110%
10,COc1cc(CN)ccc1O,99.7%
11,Cn1cc(-c2noc(C(=O)c3cn(C)c4ncccc34)n2)c2ccccc21,-9.42% (active)
12,CC(=O)c1c(-c2ccc(OC(F)(F)F)cc2)nc2ccccn12,94.7%
13,CCC(C)[C@H](NC(=O)Nc1cc(C(F)(F)F)cc(C(F)(F)F)c1)C(=O)N[C@@H](Cc1cn(C)cn1)C(=O)OC (some centres not stated),-74.1% [100 µM] (active)
14,CCOC(=O)C(CCCCC(NC(C)=O)(C(=O)OCC)C(=O)OCC)(NC(C)=O)C(=O)OCC,107%
15,CC(COC(=O)c1ccccc1)N1CC2CCC(C1)O2 (configuration not stated),103%
16,CCN1C(=O)N(CC)C2C1NN=c1s/c(=C3\C(=O)N(C(C)C)c4ccccc43)c(=O)n12 (configuration not stated),16.5%
17,Brc1ccc(Nc2csc(-c3ccccn3)n2)cc1,97.5%
18,Cc1cccc2c1NC(=O)C2(c1ccc(O)cc1)c1ccc(O)cc1,-11% (active)
19,O=C1/C(=C/c2ccc(Cl)c(Cl)c2)CN(C(=O)CCN2CCC(=NO)CC2)C/C1=C\c1ccc(Cl)c(Cl)c1,-72.3% (active)

row,Compound,growth
1,c1cncc(-c2csc(-c3c[nH]c4ccccc34)n2)c1,99.1%
2,C=CCN=C1NC(=O)/C(=C/c2cc(C(C)(C)C)c(O)c(C(C)(C)C)c2)S1,43.4%
3,CCN(CC)c1ccc(CNc2cc(C)nc3ccc(OC)cc23)cc1,2.98% (active)
4,N#CC1=C(N)Oc2c(c(N)nn2-c2ccccc2)C1c1ccc(Cl)cc1 (configuration not stated),117%
5,C=C(C)[C@@H]1CC[C@]2(COCCCNCCCN)CC[C@]3(C)[C@H](CC[C@@H]4[C@@]5(C)CC[C@H](O)C(C)(C)[C@@H]5CC[C@]43C)[C@@H]12,-81.6% (active)
6,O=C(c1cccc(F)c1)n1ccc2cc(NC(=S)Nc3cccnc3)ccc21,91.9%
7,O=S(=O)(NCCNc1nccc(-c2c(-c3cccc(F)c3)nc3occn23)n1)c1ccc(Br)cc1,67.7%
8,COc1ccc(OC)c([N+](=O)[O-])c1C=O,81.9%
9,CC(C)(C)[Si](C)(C)OC1[C@@H](O[Si](C)(C)C(C)(C)C)[C@@H](CNC(=O)NC(=O)NC(=O)CCl)O[C@H]1n1cnc2c(NC(=O)Nc3ccccc3)ncnc21 (some centres not stated),106%
10,O=C(Nc1cccc2[nH]c(C(F)(F)F)nc12)c1ccc(Br)cc1F,11.9%
11,Cc1cccc(Cl)c1N,110%
12,CCOC(=O)c1cc2c(n1Cc1cc(OC)cc(OC)c1)-c1oncc1CC2,-14.1% (active)
13,CCC1=C[C@@H]2C[C@]3(C(=O)OC)c4[nH]c5ccccc5c4CC[N@+](CC(=O)Nc4cc5c(cc4OC)N(C)[C@H]4[C@@](O)(C(=O)OC)[C@H](OC(C)=O)[C@]6(CC)C=CCN7CC[C@]54[C@@H]76)(C2)[C@H]13,111%
14,Nc1nc(N)c(N=Nc2ccccc2)c(-c2ccccc2)n1,8.67% (active)
15,CCOC(=O)c1sc(-c2ccc(OS(=O)(=O)c3ccccc3[N+](=O)[O-])c(C=O)c2)nc1C,55.4%
16,Cc1ccc(Sc2nnc(/N=C3\C(=O)Nc4ccccc43)s2)cc1,102%
17,NC(N)=NC(N)=NCCCc1ccco1,107%
18,N#Cc1nnn(-c2ccc(S(N)(=O)=O)cc2)c1NCC(=O)c1ccccc1,96.7%
